# In the supplement of paper PMC10849652:
# The full data set covers some 7,900 targets. This sample favours those with a hit. About 0.6% of all pairs of compound and target were hits. A number with no mark means an inactive call.
# Tests used:
# Test in all cases: log2 fold change, soluble protein after heating vs DMSO (PISA); higher = thermal stabilisation; K562 cells, 10 uM, 30 min; active = over 0.2 and 3.5 SD of the protein, either way, in both replicates (recomputed)
# [1] = compound: CC[C@@H]1C(=O)N(C)c2cnc(Nc3ccc(C(=O)NC4CCN(C)CC4)cc3OC)nc2N1C1CCCC1
# Summary of the method: (§1)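 Thermal stability values are relative to control samples and come from duplicates. They are expressed as log2 fold changes. For measurement, K562 cells (2×10^6 cells/mL) received 10 μM compound for 30 min, and aliquots were heated for 3 min over 48°C-58°C, pooled, and extracted at 4°C in PBS with 0.5% NP-40. Soluble protein, the supernatant after 21,000xg for 90 min, was quantified by TMTpro 16plex LC-MS/MS with equalised channel sums.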
# volasertib = compound: CC[C@@H]1C(=O)N(C)c2cnc(Nc3ccc(C(=O)N[C@H]4CC[C@H](N5CCN(CC6CC6)CC5)CC4)cc3OC)nc2N1C(C)C [volasertib]
# Summary of the method: as §1
# [2] = compound: CC[C@H](C)N1C=C(C2=C(C=C(C=C21)C3=CN=C(C=C3)N4CCNCC4)C(=O)NCC5=C(C=C(NC5=O)C)C)C
# Summary of the method: as §1
# epoxomicin = compound: CC[C@H](C)[C@@H](C(=O)N[C@@H]([C@@H](C)O)C(=O)N[C@@H](CC(C)C)C(=O)[C@]1(CO1)C)NC(=O)[C@H]([C@@H](C)CC)N(C)C(=O)C [epoxomicin]
# Summary of the method: as §1
# [3] = compound: CCn1cc(-c2ccnc3[nH]c(-c4cccc(CN(C)C)c4)cc23)c(-c2ccc(NC(=O)N(C)C)cc2)n1
# Summary of the method: as §1
# [4] = compound: CN(C)CC(=O)Nc1ccc2[nH]c(=O)c3ccccc3c2c1
# Summary of the method: as §1
# rosiglitazone = compound: CN(CCOC1=CC=C(C=C1)C[C@H]2C(=O)NC(=O)S2)C3=CC=CC=N3 (racemic) [rosiglitazone]
# Summary of the method: as §1
# [5] = compound: CN1C2=C(C3=C1C(=O)N(N=C3)CC4=CC(=CC=C4)N)SC(=C2)S(=O)C
# Summary of the method: as §1
# [6] = compound: CN1CCC(CNc2ccc3ncc(-c4cccc(OC(F)(F)F)c4)n3n2)CC1
# Summary of the method: as §1
# saracatinib = compound: CN1CCN(CCOc2cc(OC3CCOCC3)c3c(Nc4c(Cl)ccc5c4OCO5)ncnc3c2)CC1 [saracatinib]
# Summary of the method: as §1
# sotrastaurin = compound: CN1CCN(c2nc(C3=C(c4c[nH]c5ccccc45)C(=O)NC3=O)c3ccccc3n2)CC1 [sotrastaurin]
# Summary of the method: as §1
# alvocidib = compound: CN1CC[C@H](c2c(O)cc(O)c3c(=O)cc(-c4ccccc4Cl)oc23)[C@H](O)C1 [alvocidib]
# Summary of the method: as §1
# Tubastatin A = compound: CN1CCc2c(c3ccccc3n2Cc2ccc(C(=O)NO)cc2)C1 [Tubastatin A]
# Summary of the method: as §1
# defactinib = compound: CNC(=O)c1ccc(Nc2ncc(C(F)(F)F)c(NCc3nccnc3N(C)S(C)(=O)=O)n2)cc1 [defactinib]
# Summary of the method: as §1
# rucaparib = compound: CNCc1ccc(-c2[nH]c3cc(F)cc4c3c2CCNC4=O)cc1 [rucaparib]
# Summary of the method: as §1
# [7] = compound: CNc1nc(-c2ccc3c(N)n[nH]c3c2)cc(N2C[C@@H](C(=O)NC3CCCCC3)CC[C@H]2C)n1
# Summary of the method: as §1
# encorafenib = compound: COC(=O)N[C@@H](C)CNc1nccc(-c2cn(C(C)C)nc2-c2cc(Cl)cc(NS(C)(=O)=O)c2F)n1 [encorafenib]
# Summary of the method: as §1
# [8] = compound: COC(=O)[C@H](CCSC)NC(=O)C1=C(C=C(C=C1)NC[C@H](CS)N)C2=CC=CC=C2
# Summary of the method: as §1
# [9] = compound: CCn1c(C(=O)N(C2CC2)C2CC2)cc2c3c(ncn3C)c(Nc3cc(C)n(C)n3)nc21
# Summary of the method: as §1
# [10] = compound: CNC(=O)C1=CC=CC=C1NC2=NC(=NC=C2Cl)NC3=C(C=C(C=C3)N4CCOCC4)OC
# Summary of the method: as §1
# Sequence of UniProt P07205 (P07205 whole entry, looked up): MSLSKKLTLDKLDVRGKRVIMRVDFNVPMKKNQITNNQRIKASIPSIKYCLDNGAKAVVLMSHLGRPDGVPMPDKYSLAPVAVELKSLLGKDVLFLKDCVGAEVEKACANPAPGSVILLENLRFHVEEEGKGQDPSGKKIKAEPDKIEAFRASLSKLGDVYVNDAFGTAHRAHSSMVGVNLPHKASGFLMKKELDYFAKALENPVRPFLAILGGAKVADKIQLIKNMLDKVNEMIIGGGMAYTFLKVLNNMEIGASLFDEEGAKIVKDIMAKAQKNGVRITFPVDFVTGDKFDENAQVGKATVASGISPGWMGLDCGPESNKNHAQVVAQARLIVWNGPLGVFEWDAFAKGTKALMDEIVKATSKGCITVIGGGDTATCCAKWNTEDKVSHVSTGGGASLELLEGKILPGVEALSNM
# Sequence of UniProt P60484 (P60484 whole entry, looked up): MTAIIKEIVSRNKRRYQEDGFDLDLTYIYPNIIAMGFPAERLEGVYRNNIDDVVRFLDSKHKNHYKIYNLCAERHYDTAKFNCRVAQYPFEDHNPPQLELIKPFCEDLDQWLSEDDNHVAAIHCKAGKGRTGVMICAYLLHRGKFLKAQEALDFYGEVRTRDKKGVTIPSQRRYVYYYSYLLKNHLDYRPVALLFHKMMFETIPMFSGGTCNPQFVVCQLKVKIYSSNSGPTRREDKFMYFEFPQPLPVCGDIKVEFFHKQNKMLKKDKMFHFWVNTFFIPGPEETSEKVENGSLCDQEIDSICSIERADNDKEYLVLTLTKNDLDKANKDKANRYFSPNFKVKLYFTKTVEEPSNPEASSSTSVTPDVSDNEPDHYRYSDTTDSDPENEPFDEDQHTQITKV
# Sequence of UniProt Q2TAL8 (Q2TAL8 whole entry, looked up): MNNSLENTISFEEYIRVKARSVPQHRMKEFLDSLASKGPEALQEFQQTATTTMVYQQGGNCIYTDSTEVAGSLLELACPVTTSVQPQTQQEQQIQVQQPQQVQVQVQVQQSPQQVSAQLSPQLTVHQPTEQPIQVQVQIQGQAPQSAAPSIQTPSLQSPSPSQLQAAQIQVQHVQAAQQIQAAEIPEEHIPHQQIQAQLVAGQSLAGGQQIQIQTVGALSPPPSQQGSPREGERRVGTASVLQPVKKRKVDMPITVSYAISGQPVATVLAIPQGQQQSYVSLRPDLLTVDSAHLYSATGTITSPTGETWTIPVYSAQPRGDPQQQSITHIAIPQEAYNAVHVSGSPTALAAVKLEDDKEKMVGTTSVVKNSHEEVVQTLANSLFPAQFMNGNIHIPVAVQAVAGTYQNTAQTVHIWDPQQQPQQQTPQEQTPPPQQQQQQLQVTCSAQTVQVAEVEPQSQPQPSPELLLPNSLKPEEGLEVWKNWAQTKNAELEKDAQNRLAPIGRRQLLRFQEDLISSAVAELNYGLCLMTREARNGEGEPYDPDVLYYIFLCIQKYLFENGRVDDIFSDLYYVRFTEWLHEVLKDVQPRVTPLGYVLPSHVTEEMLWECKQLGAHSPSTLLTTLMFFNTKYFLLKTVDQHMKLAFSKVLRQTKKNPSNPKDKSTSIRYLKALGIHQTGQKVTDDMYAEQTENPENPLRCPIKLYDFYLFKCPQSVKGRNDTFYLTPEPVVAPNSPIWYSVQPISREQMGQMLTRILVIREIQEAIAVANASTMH
# Sequence of UniProt Q6EEV4 (Q6EEV4 whole entry, looked up): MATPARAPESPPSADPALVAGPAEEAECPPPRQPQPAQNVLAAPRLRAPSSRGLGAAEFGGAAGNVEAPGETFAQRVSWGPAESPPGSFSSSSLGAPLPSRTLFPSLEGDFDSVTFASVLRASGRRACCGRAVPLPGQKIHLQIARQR
# Sequence of UniProt Q9H307 (Q9H307 whole entry, looked up): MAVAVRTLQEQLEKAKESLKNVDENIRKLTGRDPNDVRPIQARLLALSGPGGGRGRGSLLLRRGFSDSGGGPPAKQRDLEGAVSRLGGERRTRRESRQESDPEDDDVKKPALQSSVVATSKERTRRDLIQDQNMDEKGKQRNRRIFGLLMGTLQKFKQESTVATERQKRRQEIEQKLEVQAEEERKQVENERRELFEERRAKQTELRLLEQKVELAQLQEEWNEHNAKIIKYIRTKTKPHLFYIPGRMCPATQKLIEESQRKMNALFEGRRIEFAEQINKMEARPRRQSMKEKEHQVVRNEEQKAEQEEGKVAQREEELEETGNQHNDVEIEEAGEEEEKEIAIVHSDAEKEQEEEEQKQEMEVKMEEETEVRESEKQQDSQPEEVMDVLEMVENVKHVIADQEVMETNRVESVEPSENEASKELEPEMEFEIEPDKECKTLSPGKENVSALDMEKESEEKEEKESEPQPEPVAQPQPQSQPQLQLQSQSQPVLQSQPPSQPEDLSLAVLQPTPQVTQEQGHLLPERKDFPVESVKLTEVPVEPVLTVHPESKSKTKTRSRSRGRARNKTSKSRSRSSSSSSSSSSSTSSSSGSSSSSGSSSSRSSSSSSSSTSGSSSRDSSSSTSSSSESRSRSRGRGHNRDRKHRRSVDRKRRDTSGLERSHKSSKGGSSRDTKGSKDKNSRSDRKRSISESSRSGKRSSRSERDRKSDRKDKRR
# Sequence of UniProt Q15054 (Q15054 whole entry, looked up): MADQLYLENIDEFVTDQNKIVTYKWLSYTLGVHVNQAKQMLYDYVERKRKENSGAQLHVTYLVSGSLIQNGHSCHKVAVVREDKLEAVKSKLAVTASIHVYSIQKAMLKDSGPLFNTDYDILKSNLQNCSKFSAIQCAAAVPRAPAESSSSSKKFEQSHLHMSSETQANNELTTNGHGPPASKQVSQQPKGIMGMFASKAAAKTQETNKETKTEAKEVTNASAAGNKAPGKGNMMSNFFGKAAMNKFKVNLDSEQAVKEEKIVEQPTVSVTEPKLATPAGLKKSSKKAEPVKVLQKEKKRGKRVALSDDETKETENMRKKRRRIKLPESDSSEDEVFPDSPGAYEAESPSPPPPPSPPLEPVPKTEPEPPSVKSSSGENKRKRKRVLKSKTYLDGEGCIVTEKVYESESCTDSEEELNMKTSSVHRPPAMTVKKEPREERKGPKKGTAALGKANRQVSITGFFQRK
# Sequence of UniProt P50336 (P50336 whole entry, looked up): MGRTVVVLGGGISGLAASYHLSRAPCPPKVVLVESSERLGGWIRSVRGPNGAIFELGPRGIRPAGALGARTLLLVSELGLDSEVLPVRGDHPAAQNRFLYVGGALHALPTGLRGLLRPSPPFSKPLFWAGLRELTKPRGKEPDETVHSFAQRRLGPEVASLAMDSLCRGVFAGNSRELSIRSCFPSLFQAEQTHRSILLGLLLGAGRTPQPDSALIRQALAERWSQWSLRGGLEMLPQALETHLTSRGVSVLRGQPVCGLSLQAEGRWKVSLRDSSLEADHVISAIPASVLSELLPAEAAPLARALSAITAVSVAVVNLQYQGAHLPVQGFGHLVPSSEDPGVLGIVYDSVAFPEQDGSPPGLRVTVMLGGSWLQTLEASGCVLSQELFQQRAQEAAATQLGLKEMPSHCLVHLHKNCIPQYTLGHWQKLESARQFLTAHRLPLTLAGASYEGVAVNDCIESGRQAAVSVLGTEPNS
# Sequence of UniProt Q9NYI0 (Q9NYI0 whole entry, looked up): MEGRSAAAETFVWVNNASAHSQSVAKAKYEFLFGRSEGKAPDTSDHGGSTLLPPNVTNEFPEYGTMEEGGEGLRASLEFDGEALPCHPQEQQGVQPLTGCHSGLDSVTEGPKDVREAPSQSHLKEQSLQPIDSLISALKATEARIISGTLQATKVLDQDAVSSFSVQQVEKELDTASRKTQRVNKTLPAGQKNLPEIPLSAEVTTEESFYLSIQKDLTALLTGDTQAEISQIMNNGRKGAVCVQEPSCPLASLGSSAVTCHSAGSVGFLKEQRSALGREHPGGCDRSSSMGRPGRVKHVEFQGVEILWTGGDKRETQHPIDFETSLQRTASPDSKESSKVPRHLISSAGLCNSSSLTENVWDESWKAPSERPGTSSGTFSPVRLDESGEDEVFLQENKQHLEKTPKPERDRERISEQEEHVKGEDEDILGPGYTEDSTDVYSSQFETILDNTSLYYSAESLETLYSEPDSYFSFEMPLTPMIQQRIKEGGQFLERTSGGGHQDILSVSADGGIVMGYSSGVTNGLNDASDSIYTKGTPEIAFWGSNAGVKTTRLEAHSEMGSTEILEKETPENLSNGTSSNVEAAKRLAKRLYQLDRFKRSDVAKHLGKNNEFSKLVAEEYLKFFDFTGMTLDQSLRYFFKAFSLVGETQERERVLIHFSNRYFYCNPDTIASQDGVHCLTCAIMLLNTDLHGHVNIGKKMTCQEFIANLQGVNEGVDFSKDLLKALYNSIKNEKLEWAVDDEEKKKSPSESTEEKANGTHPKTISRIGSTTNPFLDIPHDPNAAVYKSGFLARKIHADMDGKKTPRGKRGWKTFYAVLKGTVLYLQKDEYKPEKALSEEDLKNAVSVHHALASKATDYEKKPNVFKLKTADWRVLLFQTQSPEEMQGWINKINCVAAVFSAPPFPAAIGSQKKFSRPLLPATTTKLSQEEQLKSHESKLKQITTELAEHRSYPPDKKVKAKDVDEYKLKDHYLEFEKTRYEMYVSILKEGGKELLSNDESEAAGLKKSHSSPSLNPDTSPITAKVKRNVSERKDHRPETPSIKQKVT
# Sequence of UniProt P14618 (P14618 whole entry, looked up): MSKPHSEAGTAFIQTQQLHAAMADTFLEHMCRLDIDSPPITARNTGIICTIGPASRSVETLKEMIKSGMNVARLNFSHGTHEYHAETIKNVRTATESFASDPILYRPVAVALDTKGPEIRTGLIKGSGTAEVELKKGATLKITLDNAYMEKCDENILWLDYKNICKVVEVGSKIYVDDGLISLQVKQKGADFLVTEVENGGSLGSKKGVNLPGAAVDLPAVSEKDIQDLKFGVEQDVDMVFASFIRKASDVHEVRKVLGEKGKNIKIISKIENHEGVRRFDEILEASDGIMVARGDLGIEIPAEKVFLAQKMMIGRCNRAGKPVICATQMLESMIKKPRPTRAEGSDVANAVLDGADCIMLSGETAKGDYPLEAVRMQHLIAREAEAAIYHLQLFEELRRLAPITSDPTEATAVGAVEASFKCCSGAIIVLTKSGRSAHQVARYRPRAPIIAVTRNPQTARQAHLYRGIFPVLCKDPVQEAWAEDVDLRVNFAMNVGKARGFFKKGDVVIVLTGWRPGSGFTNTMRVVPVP
Target,log2 fold change [1],log2 fold change (volasertib),log2 fold change [2],log2 fold change (epoxomicin),log2 fold change [3],log2 fold change [4],log2 fold change (rosiglitazone),log2 fold change [5],log2 fold change [6],log2 fold change (saracatinib),log2 fold change (sotrastaurin),log2 fold change (alvocidib),log2 fold change (Tubastatin A),log2 fold change (defactinib),log2 fold change (rucaparib),log2 fold change [7],log2 fold change (encorafenib),log2 fold change [8],log2 fold change [9],log2 fold change [10]
PGK2 (UniProt P07205),0.054,0.123,-0.028,-0.037,0.123,-0.112,0.023,-0.059,0.06,-0.196,0.154,0.017,-0.041,0.037,-0.248,-0.131,-0.056,0.038,,
PDIK1L (UniProt Q8N165),0.123,0.108,-0.056,-0.128,,-0.028,-0.135,0.02,,-0.062,0.019,-0.087,0.063,0.014,0.111,-0.064,-0.022,-0.115,0.123,0.192
PNN (UniProt Q9H307),0.248,-0.039,-0.077,-0.07,0.021,,0.003,0.067,-0.042,-0.037,-0.044,-0.12,,,0.303,-0.071,-0.174,,-0.052,-0.067
PNPLA4 (UniProt P41247),-0.152,-0.093,-0.039,,,-0.004,-0.081,0.126,,-0.267,-0.091,-0.02,0.007,-0.047,0,0.17,-0.343,-0.011,-0.083,0.058
PPOX (UniProt P50336),-0.134,-0.023,-0.017,-0.002,-0.052,0.008,0.127,-0.164,-0.583 (active),-0.087,0.02,-0.049,-0.045,-0.07,-0.059,0.274,-0.018,-0.01,0.109,0.534 (active)
PPP1R12C (UniProt Q9BZL4),0.029,-0.027,0.204,-0.102,-0.116,-0.03,-0.031,0.013,0.029,-0.115,-0.157,,0.014,-0.205,0.184,-0.164,-0.013,0.035,-0.094,0.113
PSD3 (UniProt Q9NYI0),-0.019,-0.108,0.061,,,0.004,,,,,,-0.054,,-0.004,-0.03,,0.003,-0.019,,
POLR2E (UniProt P19388),0.027,-0.067,0.018,0.065,0.015,0.034,0.01,0.092,0.09,-0.077,,0.212,-0.009,0.216,0.153,0.104,0.025,-0.081,-0.104,-0.076
POLD3 (UniProt Q15054),-0.147,-0.101,0.008,0.126,-0.037,0.067,0.513,0.051,-0.118,-0.035,-0.131,-0.229,0.137,-0.225,0.018,0.042,0.082,-0.047,-0.071,0.01
PTEN isoform 2 (UniProt P60484),0.024,0.05,,,-0.016,,,,-0.098,,,,,,-0.108,,0.015,,-0.071,-0.247
POLR2C (UniProt P19387),0.059,-0.187,0.017,0.075,,0.006,0.042,-0.04,,-0.096,-0.015,0.204,-0.049,0.133,0.059,0.03,0.002,-0.045,-0.035,-0.043
PRKACB isoform 2 (UniProt P22694),-0.025,-0.031,0.004,-0.033,-0.009,-0.048,0.025,-0.042,-0.022,-0.013,-0.119,-0.014,-0.035,0.004,0.002,0.018,0.011,0.022,0.008,-0.101
PKM isoform 2 (UniProt P14618),0,0.091,0.018,0.29,-0.006,0.053,-0.1,-0.184,-0.046,0.202,-0.133,,-0.052,-0.045,0.125,-0.063,-0.09,-0.081,,
QRICH1 (UniProt Q2TAL8),-0.464 (active),-0.39,0.07,0.027,,0.258,-0.017,0,,-0.019,-0.076,-0.127,0.156,-0.271,-0.008,-0.004,0.097,0.169,-0.163,-0.036
POLR2M (UniProt Q6EEV4),0.13,0.009,0.002,0.154,,0.091,0.097,0.105,,0.011,-0.015,-0.178,-0.131,-0.081,-0.145,-0.084,-0.047,0.026,0.027,0.097
